Reference: the supplement of paper PMC6555819

Columns and labels:
Test in all cases: PBM binding z-score (relative to random genomic background probes); higher = stronger binding; sequences stand for … in GC…GCGATTGACAGCGTAGAATGAAGG
[1] = tested on: FXR:RXRa (NR concentration 270 nM, RXRa partner concentration 90 nM)
Procedure, shortened: (§1)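 The probes on custom Agilent 4×180K protein-binding microarrays were double-stranded, with 34-nt variable regions bearing direct-repeat seeds, single-nucleotide variants, half-site ablations and random human genomic background sequences. Incubation lasted 1 h with ligand-free nuclear receptor dimers in PBS pH 7.4, 2% milk, 0.02% Triton X-100, 1 mM DTT, 0.2 mg/mL BSA and 0.4 mg/ml salmon testes DNA. Antibodies against each partner (one per run) detected bound dimers, and fluorescence scans were regression-normalized. Binding z-scores take the random background probes as reference.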

[2] = tested on: LXRa:RXRa (NR concentration 270 nM, RXRa partner concentration 90 nM)
Procedure, shortened: as §1

[3] = tested on: LXRa homodimer (NR concentration 270 nM)
Procedure, shortened: as §1

[4] = tested on: LXRb:RXRa (NR concentration 270 nM, RXRa partner concentration 90 nM)
Procedure, shortened: as §1

[5] = tested on: LXRb homodimer (NR concentration 270 nM)
Procedure, shortened: as §1

[6] = tested on: PPARa:RXRa (NR concentration 270 nM, RXRa partner concentration 90 nM)
Procedure, shortened: as §1

[7] = tested on: PPARg:RXRa (NR concentration 180 nM, RXRa partner concentration 90 nM)
Procedure, shortened: as §1

[8] = tested on: PPARg:RXRa 270nM:90nM, anti-RXR (NR concentration 270 nM, RXRa partner concentration 90 nM)
Procedure, shortened: as §1

[9] = tested on: PPARg:RXRa 30nM:10nM, anti-RXR (NR concentration 30 nM, RXRa partner concentration 10 nM)
Procedure, shortened: as §1

[10] = tested on: PPARg:RXRa 90nM:30nM, anti-RXR (NR concentration 90 nM, RXRa partner concentration 30 nM)
Procedure, shortened: as §1

[11] = tested on: PPARg:RXRa DBDmut IVT, anti-RXR (DBD mutation: RXRa K156A/R161A, NR concentration 270 nM, RXRa partner concentration 90 nM)
Procedure, shortened: as §1

[12] = tested on: PPARg:RXRa IVT, anti-PPARg (NR concentration 270 nM, RXRa partner concentration 90 nM)
Procedure, shortened: as §1

[13] = tested on: PPARg DBDmut:RXRa IVT, anti-PPARg (DBD mutation: PPARg1 K132A/R137A, NR concentration 270 nM, RXRa partner concentration 90 nM)
Procedure, shortened: as §1

[14] = tested on: PPARg DBDmut IVT, anti-PPARg (DBD mutation: PPARg1 K132A/R137A, NR concentration 270 nM)
Procedure, shortened: as §1

[15] = tested on: PPARg homodimer (NR concentration 180 nM)
Procedure, shortened: as §1

[16] = tested on: PXR:RXRa (NR concentration 270 nM, RXRa partner concentration 90 nM)
Procedure, shortened: as §1

[17] = tested on: PXR homodimer (NR concentration 270 nM)
Procedure, shortened: as §1

[18] = tested on: RARa:RXR (NR concentration 270 nM, RXRa partner concentration 90 nM)
Procedure, shortened: as §1

[19] = tested on: RARa homodimer (NR concentration 270 nM)
Procedure, shortened: as §1

[20] = tested on: RARb:RXRa (NR concentration 270 nM, RXRa partner concentration 90 nM)
Procedure, shortened: as §1

Row | Sequence | PBM binding z-score [1] | PBM binding z-score [2] | PBM binding z-score [3] | PBM binding z-score [4] | PBM binding z-score [5] | PBM binding z-score [6] | PBM binding z-score [7] | PBM binding z-score [8] | PBM binding z-score [9] | PBM binding z-score [10] | PBM binding z-score [11] | PBM binding z-score [12] | PBM binding z-score [13] | PBM binding z-score [14] | PBM binding z-score [15] | PBM binding z-score [16] | PBM binding z-score [17] | PBM binding z-score [18] | PBM binding z-score [19] | PBM binding z-score [20]
1 | ATCTCTAGGTATAAGTTCAGTGAATCCCGAGGAT | 0.24 | 0.542 | 0.507 | 0.379 | 0.825 | 1.77 | 2.79 | 4.45 | 2.94 | 4.55 | 0.227 | 0.858 | 1.41 | 1.22 | 0.751 | 1.44 | 2.32 | 0.493 | 1.02 | 1.73
2 | GCGACTGGGGCATAAGCAGGTTACCATAACTTAA | -0.0719 | 0.177 | -0.305 | 0.583 | -0.304 | 1.24 | 1.62 | 2.1 | 0.29 | 1.26 | 3.36 | 3.18 | -0.0704 | -1.04 | 0.497 | 0.0393 | -0.431 | 0.498 | -0.34 | 0.653
3 | ATAGAAAGGTCGTGAGGTGAGTATACAGAAAGGC | 4.9 | 3.76 | 0.49 | 3.4 | 0.703 | 4.86 | 4.33 | 4.37 | 2.46 | 3.57 | 0.952 | 2.43 | 1.91 | 1.19 | 2 | 3.19 | 0.712 | 4.26 | 1.11 | 3.97
4 | AGAATGAGGTTATACGTAAATCAGGGAAGAAAGT | 2.3 | 1.9 | 0.21 | 1.77 | 0.0752 | 3.24 | 2.5 | 2.79 | 0.991 | 2.07 | 3.33 | 2.28 | 0.904 | 1.57 | 0.789 | 1.18 | 0.834 | 1.77 | 0.337 | 1.59
5 | CCTACTGGGCCGAAGGTCATTGATTCCAATGCTC | 2.23 | 2.47 | 1.02 | 2.44 | -0.461 | 4.85 | 9.28 | 9.02 | 8.18 | 10.3 | 1.48 | 5.21 | -0.502 | -0.797 | 1.81 | 2.9 | 0.597 | 3.05 | 0.247 | 2.88
6 | TCTATTAGTTGATTAGGGTAACCGAAACAGCGGA | 0.555 | 0.884 | 0.302 | 1.09 | 0.799 | 1.01 | 0.052 | 1.86 | 3.73 | 2.87 | 2.12 | 1.19 | 1.29 | 1.26 | 0.518 | 0.646 | 0.346 | 0.855 | 1.41 | 0.609
7 | TAGCCTAGGTCATTCGGGCCAGTATAGTGTCGGC | 4.65 | 3.71 | 1.53 | 2.35 | 0.458 | 3.55 | 1.61 | 2.21 | -0.0237 | 1.26 | 1.8 | 2.76 | -0.115 | -0.745 | 0.969 | 2.11 | 0.189 | 2.39 | -0.428 | 3.74
8 | ATATGTAGGTTATCAGGTCATTCAGTTTGCGCAT | 3.19 | 3.57 | 4.4 | 2.93 | 1.68 | 4.62 | 7.23 | 5.99 | 4.05 | 5.54 | 7.41 | 7.44 | 1.79 | 2.79 | 2.91 | 3.44 | 9.35 | 3.2 | 2.11 | 2.86
9 | ATATGTAGGTGACATCCGGGTCATTCAGGCTATG | 2.96 | 2.62 | 0.319 | 2.21 | 0.147 | 5.01 | 6.79 | 5.7 | 2.91 | 5 | 7.69 | 8.07 | 4.09 | 3.49 | 3.11 | 3.52 | 2.13 | 3.62 | -0.0147 | 2.14
